Experimental data: PubChem BioAssay (NCI)
Several values for one entry are separate records, joined by “and”; a condition that tells them apart may be missing. Identical values can stand only once. This is part of a sample that, as a whole, favours compounds with a hit. Of some 83,000 tested, about 20% had one in any assay.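 Percent growth is the endpoint: 0 to 100 indicates growth inhibition (40 means 60% inhibition), 0 means no net growth, and negative values indicate cell death.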 Activity calls are given as the source filed them. How the source made its calls: active means growth percent below 10; inactive means the rest.

System: MDA-MB-468 breast
Experiment: NCI-60 one-dose screen, 48 h (100 = growth as untreated, 0 = no growth, -100 = all killed)
Details: 10 µM unless noted

| SMILES | growth |
| --- | --- |
| C#CC(=O)/C=C/CCCCCCC#CC(=O)CCC(=O)C#CCCCCCC/C=C/C(=O)C#C | -10% (active) |
| O=S(=O)(O)CCI | 91.8% (inactive) |
| CC(=O)OC(C)COc1ccc(-c2ccccc2)cc1 (stereo not drawn) | 98.4% (inactive) |
| CCN1C(=O)N(c2ccccc2)C2NC(=S)N(/N=C/C=C/c3ccccc3OC)C21 (stereo not drawn) | 2.35% (active) |
| NC(=O)c1ncn([C@@H]2O[C@H](CO)[C@@H](O)[C@H]2O)n1 | 83.7% (inactive) |
| OC(CCCCCCCCC(O)CN1CCc2ccccc2C1)CN1CCc2ccccc2C1 (stereo not drawn) | 127% (inactive) |
| COc1ccc(S(=O)(=O)NCCNc2nccc(-c3c(-c4cccc(F)c4)nc4sccn34)n2)cc1 | 23.3% (inactive) |
| C[C@H]1[C@H](C)CC[C@]2(CO)CC[C@]3(C)C(=CC[C@@H]4[C@@]5(C)Cc6c([nH]c7ccccc67)C(C)(C)[C@@H]5CC[C@]43C)[C@H]12 | 77.8% (inactive) |
| COc1cc(/C=C2/Oc3cc4occc4c(OC)c3C2=O)ccc1OCC(=O)Nc1ccncc1 | 105% (inactive) |
| C/C(=N\Nc1cc(C)c2ccccc2n1)c1ccccn1 | -63.2% (active) |
| CCC(c1ccc(OC)cc1)C(CC)c1ccc(O)c(CN2CCN(C)CC2)c1 (stereo not drawn) | 30% (inactive) |
| O=[N+]([O-])c1cccc(C2CC(c3ccccc3)=Nc3ccccc3S2)c1 (stereo not drawn) | 86.4% (inactive) |
| O=C(O)COc1ccc(-c2cssc2=S)cc1 | 99.5% (inactive) |
| O=S(=O)(NCCCNc1nccc(-c2c(-c3ccc(F)c(O)c3)nc3occn23)n1)c1ccc(Cl)cc1 | 62.2% (inactive) |
| O=[N+]([O-])c1cccc(C(F)(F)F)c1 | 101% (inactive) |
| FC(F)(F)C1=NNC(c2ccc3ccccc3c2)=NN1 | 108% (inactive) |
| COC(=O)c1ccc2[nH]c(O)c(C(=Nc3ccc(N(C)C(=O)CN4CCN(C)CC4)cc3)c3ccc4c(c3)OCO4)c2c1 | 38.3% (inactive) |
| CCCC1OC(c2ccco2)OCC1CC (stereo not drawn) | 118% (inactive) |
| O=C(Nc1cccnc1Nc1ccccc1)c1cn(Cc2cccc(Oc3ccccc3)c2)nn1 | 69.9% (inactive) |
| CC(=O)OCC(OC(C)=O)C(OC(C)=O)C(OC(C)=O)C(OC(C)=O)C(/C=N/Nc1ccccc1)=N/Nc1ccccc1 (stereo not drawn) | 46.4% (inactive) |
| CC/C=C\C[C@H](O)C/C=C1/C(=O)C=C[C@@H]1C/C=C\CCCC(=O)O | 28.7% (inactive) |
| C=C(CNCCc1ccc(O)cc1)[C@@H]1CC[C@]2(CO)CC[C@]3(C)[C@H](CC[C@@H]4[C@@]5(C)CCC(NCCO)C(C)(C)[C@@H]5CC[C@]43C)[C@@H]12 (stereo partly drawn) | -84.3% (active) |

| SMILES | growth |
| --- | --- |
| COc1cccc(NC(=O)Nc2ccc(Oc3ncnc4[nH]c(C)c(C)c34)cc2)c1 | 125% (inactive) |
| COc1cc2nc(Cl)nc(Nc3cccc(C4=Nc5c(N)nc(N)nc5NC(c5ccc(F)cc5)C4)c3)c2cc1OC (stereo not drawn) | 45.8% (inactive) |
| Cc1ccc2c(n1)C(=O)C(Cl)=C(Nc1ccc(C)c(C)c1)C2=O | -25.3% (active) |
| CC(=O)OCC(=O)C1CCC=CC1OC(C)=O (stereo not drawn) | 85.6% (inactive) |
| Cc1[nH]n(-c2ccccc2)c(=O)c1C=NC(=S)C(N)=S | 95.9% (inactive) |
| Cc1cc(N/N=C/c2nc(-c3ccc(Cl)cc3)oc2C)c2cc(Cl)ccc2n1 | -47.4% (active) |
| CN(C)c1ccc([C@@H](C(=O)Nc2cccc([N+](=O)[O-])c2)N(C(=O)c2cc3ccccc3[nH]2)c2cccc([N+](=O)[O-])c2)cc1 | 97.8% (inactive) |
| C/C(=N/NC(N)=S)c1ccc(C)cc1 | 23.5% (inactive) |
| COC(=O)c1ccc(NC(N)=NCCC(C)(C)c2ccc(C(F)(F)F)cc2)nc1 | -14.2% (active) |
| CC1=C[S+](c2ccccc2)c2cccc3cc4ccccc4c1c23 (stereo not drawn) | -70% (active) |
| O=C1OC(=O)C2C3CC(c4ccccc43)C12 (stereo not drawn) | 121% (inactive) |
| Clc1ccccc1[C@@H]1C[C@@H]2Cc3cc(Br)c4ccccc4c3N1O2 | 4.19% (active) |
| CC(=O)Nc1nc(C)c(C(=O)NNS(=O)(=O)c2ccccc2)s1 | 107% (inactive) |
| CCCCCCCCCCCCCCCCCCOc1ccccc1CC(=O)OCC[N+]1(C)CCOCC1 | 51.9% (inactive) |
| COc1ccc2c(c1)Oc1nc(N)c(C#N)c(N)c1C2Sc1ccc(C)cc1 (stereo not drawn) | -45.8% (active) |
| COC(=O)[C@@]1(C)CC[C@]2(C)CC[C@]3(C)C4=CC=C5C(=CC(=O)C(O)=C5C)[C@]4(C)[C@@H](O)C[C@@]3(C)[C@@H]2C1 | 10.1% (inactive) |
| CCCOc1ccc(/C=N/Nc2cc(C)nc3ccc(Br)cc23)cc1 | 96.1% (inactive) |
| CCOC(=O)c1c(C)nc2c(c1N)C(=O)C(=O)N2Cc1ccc(C(F)(F)F)cc1 | 77.8% (inactive) |
| Cn1c(SC(C(=O)Nc2ccc(F)cc2)c2ccccc2)nc2ccccc2c1=O (stereo not drawn) | 99.6% (inactive) |
| COc1ccccc1CNc1c2ccccc2nc2ccccc12 | 28.3% (inactive) |
| CCC(C)(C)c1ccc(OCCCCCCN2CCNCC2)cc1 | -9.22% (active) |
| Oc1ccc(O)cc1 | 96.7% (inactive) |

| SMILES | growth |
| --- | --- |
| Nc1nc2c(c3cnccc13)C(c1cccc(Cl)c1)Cc1cnccc1-2 (stereo not drawn) | -15.9% (active) |
| COc1cc(/C=C/c2cc(/C=C/c3ccc(O)c(OC)c3)n(-c3ccccc3)n2)ccc1O | -31.9% (active) |
| Oc1ccc(-c2nc3ccccc3s2)cc1CN(Cc1ccccn1)Cc1ccccn1 | 13.6% (inactive) |
| COc1cccc(NC(=O)c2c(-c3ccccc3)c(-c3ccccc3)n[nH]c2=O)c1 | 92.4% (inactive) |
| Cc1ccc(Cl)cc1NC(=O)c1sc2nc3c(cc2c1N)C(=O)CCC3 | 8.44% (active) |
| O=C(Cc1ccccc1)Cc1ccccc1 | 99.5% (inactive) |
| Oc1ccc(N=Cc2ccccc2O)cc1 | 93.3% (inactive) |
| CC1=NOCC(=O)N1 | 95.9% (inactive) |
| CSc1ccc(N(C)c2nc(C)nc3c2CCC3)cc1 | 46.8% (inactive) |
| O=C(O)C(O)C(O)C(=O)O.[NH-]C1CCCCC1[NH-].[Pt+2] (stereo not drawn) | 95.5% (inactive) |
| Nc1cc(-c2ccc(Cl)cc2)nn1-c1nc2ccccc2nc1Cc1ccccc1 | 75.7% (inactive) |
| CCn1c(=O)n(C)c2c(=O)n(C)c(=O)n(C)c21 | 103% (inactive) |
| C=CC(=O)N(C)[C@H]1C[C@H]2OC(C)(C1OC)n1c3ccccc3c3c4c(c5c6ccccc6n2c5c31)C(=O)NC4 (stereo partly drawn) | -52.4% (active) |
| COc1ccc(/C(=C\c2ccc3c(c2)OCO3)C(=O)Nc2nc3ccccc3s2)cc1OC | 90.5% (inactive) |
| CCCOC(=O)Nc1nc2ccc(SCC(C)C)cc2s1 | -9.94% (active) |
| CS(=O)(=O)N1CCN(Cc2cc3nc(-c4cccc5[nH]ncc45)nc(N4CCOCC4)c3s2)CC1 (tested in a mixture with another compound) | -47.9% (active) |
| CSc1nc(C)c(C(=O)CCN2CCN(c3ccccn3)CC2)s1 | 87.1% (inactive) |
| C=CCc1cc(C)ccc1NC(C(=O)NCC(=O)OC)c1ccccc1 (stereo not drawn) | 111% (inactive) |
| CN1CCN(Cc2ccc(NC(=O)c3cncc(C#Cc4cnc5ccc(N6CCSCC6)nn45)c3)cc2C(F)(F)F)CC1 | -74.2% (active) |
| COc1cccc(CNc2c3ccccc3nc3ccccc23)c1OC | 1.08% (active) |
| N=c1nc(N)ncn1-c1ccccc1 | 113% (inactive) |
| NC(=Nc1ccc(N)cc1)C(N)=Nc1ccc(N)cc1 | 94.3% (inactive) |

| SMILES | growth |
| --- | --- |
| O=C(Nc1ccc(Oc2ccc(F)cc2)c(Cl)c1)c1cnccn1 | 31.8% (inactive) |
| O=c1ccc2c(ccc3ncccc32)o1 | 107% (inactive) |
| C[C@H]1[C@H]2[C@H]3CC[C@@H]4[C@@]5(C)C/C(=C/c6ccco6)C(=O)C(C)(C)[C@@H]5CC[C@@]4(C)[C@]3(C)CC[C@]23CO[C@]1(C)[C@@H](C(=O)/C=C\c1ccco1)C3 | 76.3% (inactive) |
| CCOC(=O)C(C#N)C1CCCCC1 (stereo not drawn) | 124% (inactive) |
| C=CCOC(=O)C1=C(C)N(CC)C(=O)N(CC)C1c1c(Cl)n(C)c2ccccc12 (stereo not drawn) | 98.2% (inactive) |
| Cc1ccc(C)c2c1sc1nc3nc4sc5ccccc5n4c(=N)c3c(=O)n12 | 88.7% (inactive) |
| CN(Cc1ccc(C(F)(F)F)cc1)CC(O)C(=O)Nc1ccc(Cl)cc1 (stereo not drawn) | -30.5% (active) |
| O=C(CCl)c1ccc2c(c1)CCCC2 | 116% (inactive) |
| C#CCOc1cccc(/C(N)=N/C(N)=N/c2nc3ccccc3s2)c1 | 76.4% (inactive) |
| O=C(O)C1C2C=CC(C2)C1C(=O)O (stereo not drawn) | 119% (inactive) and 22.9% (inactive) and 92.2% (inactive) |
| Nc1nc2c(c3ncccc13)C(c1cccc(Cl)c1)Cc1ncccc1-2 (stereo not drawn) | 26.6% (inactive) |
| Cc1ccc(/C=C/c2nn3c(-c4ccco4)nnc3s2)cc1C | 107% (inactive) |
| COc1ccc2sc3c(NCCO)nc4ccccc4c3c(=O)c2c1 | 109% (inactive) |
| CCCCCOc1ccc(C(=O)/C(Br)=C/C(=O)O)cc1 | 89.2% (inactive) |
| COc1cc([C@@H]2c3cc4c(cc3C(Br)[C@H]3COC(=O)[C@H]23)OCO4)cc(OC)c1OC (stereo partly drawn) | -49.3% (active) |
| N#Cc1nn(-c2cc(=O)[nH]c3ccc(Cl)cc23)c(N)c1C#N | 110% (inactive) |
| Cc1ccccc1-c1cc(-c2ccc(Br)s2)[nH]c(=O)c1C#N | 96.4% (inactive) |
| O=C1CSC(c2ccccc2Cl)N1c1nnc(Cn2cnnc2)o1 (stereo not drawn) | 27.2% (inactive) |
| NCCNC(=O)c1cccc(COc2ccccc2NC(=O)c2cc(Br)c(Br)[nH]2)c1 | 85.1% (inactive) |
| O=Nc1ccc2ccccc2c1O | 68.3% (inactive) |
| COc1c(C)c2c(c(O)c1C/C=C(\C)CCC(=O)O)C(=O)OC2 | 37.9% (inactive) |
| COc1ccc(NC(=O)CSc2nc3ccccc3c(=O)n2CCc2ccccc2)cc1 | 87.7% (inactive) |
